Reference: ChEMBL document CHEMBL3988442, “University of Dundee, Small-Polar-MMV Screening Library” (2021)
Screen size: about 69,000 compounds; about 950 (1.4%) showed an effect of 50% or more. The list comes from a sample in which strong results are over-represented; it also holds similar structures and randomly drawn compounds.

These compounds were tested on Mycobacterium tuberculosis (assay: Cornell M. t heat shock assay; also: in the data most compounds retested in dose-response had high values).
Type: functional, organism-based
Design: dose or concentration left out as unconfirmed

SMILES	Percent Effect
COCc1nc(N2CC[C@H](N(C)C)C2)c2cnn(C)c2n1	-4.11%
Cc1nc(CN(C)C2CCN(Cc3cccc4cccnc34)C2)no1 (stereo unspecified)	19.87%
CN(C)C(=O)[C@@H]1CC[C@@H]2[C@@H](CCN2Cc2nccs2)O1.O=C(O)C(F)(F)F	11.33%
Cc1cnc(C(=O)N2CCCC(c3c(C)c(=O)nc4n3CCC4)C2)cn1.Cl (stereo unspecified)	-2.984%
CNc1cncc(C2CCCN2S(=O)(=O)c2ccccc2)n1 (stereo unspecified)	-16.46%
Oc1cc(C2CCCN(Cc3cccs3)C2)nc(-c2ccccn2)n1 (stereo unspecified)	99.87%
Cc1cc(C(=O)NC2CCN(CC(N)=O)CC2)nn1C(C)(C)C	61.29%
CC(NCCN1CCC(N(C)C)CC1)c1ccc(F)cc1N(C)C (stereo unspecified)	-14.59%
Cc1noc(C)c1CN1CC[C@H]2[C@@H]1CCC(=O)N2CC1CCOCC1.O=C(O)C(F)(F)F	19.97%
CCOC(=O)C(CO)NC(=O)CCc1cccc(OC2CCCC2)c1 (stereo unspecified)	-10.42%
Cc1nnc([C@@]23CCO[C@@H]2CCN(S(=O)(=O)c2cccnc2)C3)o1	18.46%
COCC(=O)N1CCOCC2(CCN(Cc3cccs3)C2)C1.O=C(O)C(F)(F)F (stereo unspecified)	-21.04%
Cc1nc(C2CN(Cc3scnc3C)CCO2)cc(N(C)C)n1 (stereo unspecified)	-20.95%
Cc1ccc(CN(CCCn2ccnc2)Cc2cc(F)ccc2F)s1.O=C(O)CC(O)(CC(=O)O)C(=O)O	105.9%
CCCc1nc(N2CCN(CC)CC2)c2c(n1)c(C)nn2CC	-31.53%
Cc1ccsc1C(=O)Nc1ccc(N2CCC(O)CC2)c(C#N)c1	75.65%
Cc1ccn(CCC(=O)NCc2ccco2)n1	6.355%
O=C(c1nc(Cc2c[nH]c3ccccc23)no1)N1CCCCC1	12.78%
CCCc1ccc(N2CCN(Cc3nc4ccccc4n3C)CC2)cc1	103%
CN1CCN(C(=O)c2ncn3c2CN(C)S(=O)(=O)c2ccccc2-3)CC1.O=C(O)C(F)(F)F	-21.31%
Cc1oncc1C(=O)N[C@@H]1CN(CC2CC2)C[C@@H]2CCCO[C@@H]21.O=C(O)C(F)(F)F	28.88%
Cc1csc(CN2CCC[C@]3(C[C@@H](Oc4ccccn4)CO3)C2)n1.O=C(O)C(F)(F)F.O=C(O)C(F)(F)F	-18.33%
CN(C)[C@@H]1CN(C(=O)Cc2ccc(F)cc2)[C@@H]2CCCO[C@H]12.O=C(O)C(F)(F)F	-22.98%
COCC1CN(CC2CC2)Cc2nn(CC3CC3)cc21.O=C(O)C(F)(F)F (stereo unspecified)	-19.88%
Cn1cc(CN2CCC3(CCCN3Cc3cccnc3)CC2)cn1.O=C(O)C(F)(F)F.O=C(O)C(F)(F)F.O=C(O)C(F)(F)F	-39.86%
CSc1ccc(CNC2CCN(CCc3ccncc3)CC2)cc1	5.943%
